DT40 TDP1 CPT: DT40-hTDP1 cell growth loss with CPT. AID 686979. 420,000 compounds, 12% hits. chicken DT40 Tdp1-/-;hTDP1 cells + 20 nM CPT, ATP luminescence, 48 h. Potency, µM (top dose mostly 46.2 µM), without a hit: at the top dose activity change, negative = growth inhibition, hits mostly inhibitors; also: potency is read from the fitted curve at half-maximal effect; nearly all actives have a fitted effect of over 55% in size
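Chicken DT40 Tdp1-/- cells stably complemented with human TDP1 were seeded at 400 cells/well in medium containing 20 nM camptothecin, exposed to pin-transferred compounds, and grown at 37 °C for at least 48 hr. Viability was read as ATP luminescence.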
IL-1B inflam inh: inflammasome signaling inhibition, IL-1 beta readout | THP-1 LPS/ATP IL-1B secretion, AlphaLISA, 16 h; hits give low values | activity change, % at 57.5 µM | 360,000 compounds, 4.7% hits | AID 743279; in the data active = activity change below about -50%; inconclusive = mostly about -30% to -49%
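Secreted IL-1B measured by AlphaLISA bead assay after 16 h compound exposure of THP-1 cells; compounds (final up to 57.5 uM) added 1 h before LPS (250 ng/mL) and ATP (1.25 mM) stimulation; lower signal means less secretion.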
HT1080NT lethal: kills 2HG-producing HT-1080-NT fibrosarcoma cells. HT-1080-NT fibrosarcoma viability, CellTiter-Glo ATP luminescence, 48 h. Potency, µM (doses to about 46.1 µM), inactives show at the highest dose activity, negative = less viability, actives largely listed as cytotoxic. 360,000 compounds, 1.6% hits. AID 686970;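 also: NT is the 2HG producing partner of a matched IDH1 knockdown line; potency is read from the fitted curve at half-maximal effect; 0% = DMSO-treated cells and -100% = media-only wells without cells; nearly all actives have a fitted effect of over 55% in size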
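A 48-hour cytotoxicity screen used HT-1080-NT cells plated 2 hours before compound delivery. ATP-based CellTiter-Glo luminescence measured viability, normalized to DMSO and no-cell controls.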
TDP1 cell noCPT: qHTS for Inhibitors of human tyrosyl-DNA phosphodiesterase 1 (TDP1): qHTS in cells in absence of CPT; DT40 Tdp1-/- hTDP1 cells, no CPT, ATP luminescence, 48 h; Potency, µM (top dose mostly 46.2 µM), for the others: top-dose activity change, negative = growth inhibition, most hits filed as inhibitors; 420,000 compounds, 15% hits; AID 686978, 2013; also: potency is read from the fitted curve at half-maximal effect; nearly all actives have a fitted effect of over 55% in size
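Luminescent ATP content (CellTiter-Glo) served as the growth readout. Knockout chicken DT40 cells expressing human TDP1 were exposed to compounds without camptothecin for a minimum 48 hr at 37 °C.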
HT1080 IDH1KD tx: toxicity to HT-1080 IDH1 knockdown cells (counter line); HT-1080 IDH1 knockdown viability, ATP luminescence, 48 h; Potency, µM (top dose mostly 46.1 µM), for the others: top-dose activity, negative = toxicity, hits mostly cytotoxic; 360,000 compounds, 2% hits; AID 686971;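 also: potency is read from the fitted curve at half-maximal effect; 0% = DMSO wells and -100% = cell-free medium wells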
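% activity derives from luminescence (CellTiter-Glo), normalised to DMSO and no-cell wells. HT-1080-IDH1KD cells, 750/well, had 48 h compound exposure at 37 °C.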
uPA surface inh: inhibitors of cell surface uPA generation | cell surface uPA generation assay, qHTS | Potency, µM (doses to about 38.3 µM), for the others: top-dose activity change, negative = inhibition, usual class: inhibitors | 330,000 compounds, 0.31% hits; active = well fitted inhibition curve with a large enough effect; inconclusive = small, poorly fitted or top-dose-only effect; inactive = no such curve, though single readings can be large or run the other way; tested in mouse RAW 264.7 cells; also: potency is read from the fitted curve at half-maximal effect; nearly all actives have a fitted effect of over 55% in size
* = called active by the depositor; i = inactive; ? = inconclusive; nt = no result shown; ! = a repeat was not active; [ ] = dose if it differs, or a comment. This is a sample that favours compounds with a hit; in the whole collection about 19% have one here. Unless noted, calls follow the shape of the dose curve; as a rule, active = well fitted curve in the direction sought with a large enough effect; inconclusive = small, poorly fitted or top-dose-only effect, or another doubt; inactive = no such curve, though single readings can be large; an effect the other way counts as inactive or inconclusive. Unless noted, % is scaled to controls: 0 for no effect and ±100 for the full control effect.

SMILES	DT40 TDP1 CPT	IL-1B inflam inh	HT1080NT lethal	TDP1 cell noCPT	HT1080 IDH1KD tx	uPA surface inh
O=C(Nc1ccccc1O)c1ccc(NC(=O)C2CC2)cc1	12µM*	-6	?	12µM*	?	-6%
CC(=NNC(=S)N1CCN(C2CCCCCC2)CC1)c1ccccn1	0.065µM*	-98*	21µM*	0.037µM*	?	-7%
CNC(=O)[C@H]1O[C@@H](n2cnc3c(NCc4cccc(I)c4)ncnc32)[C@H](O)[C@@H]1O	?	-29	-6%	16µM*!	-22%	4%
Cn1c(-c2c(N)n(C3CCCC3)c3nc4ccccc4nc23)nc2ccccc21	?	-6	?	?	?	1%
Cc1nc2ccccc2c(=O)n1-c1ccc(NC(=O)C(F)(F)F)cc1	-21%	nt	nt	-18%	nt	nt
COc1ccc(-n2c(=O)c3ccccc3n(Cc3ccc(F)cc3Cl)c2=O)cc1OC	-5%	nt	nt	-1%	nt	nt
O=C(CN1C(=O)C(c2ccc(F)cc2)=NC12CCCCCC2)Nc1ccccc1Cl	?	nt	nt	23µM*	nt	nt
Cc1ccc(-c2nnc(Nc3ccc(S(N)(=O)=O)cc3)c3ccccc23)cc1S(=O)(=O)N1CCOCC1	16µM*	nt	nt	?	nt	nt
COc1cc(-c2coc3c(C(=O)NC4CCCCC4)cccc23)ccc1O	18µM*	?	16µM*	?	21µM*	nt
Cc1cccc(C(=O)Nc2cccc(C(=O)N/N=C/c3ccc4c(c3)OCO4)c2)c1	?	17	18µM*	29µM*	?	-13%
CCOC(=O)c1cc2c(ccn2C)n1CC(=O)N(Cc1ccccc1)c1ccc(F)cc1	-27%	8	-23%	-2%	-2%	3%
Cc1ccc2nc(SCC(=O)N3CCC(Cc4ccccc4)CC3)nc(=O)n2c1	?	3	?	?	-12%	-5%
O=C(Cn1cnc2c(NC(=O)OCc3ccccc3)ncnc21)NCCN1CCOCC1	-10%	18	14%	-7%	1%	-2%
CC(C)(C)c1ccc(CC(=O)N2CCC2(C)C(=O)NCc2ccc(Cl)cc2)cc1 (configuration not stated)	?	-5	?	21µM*	26µM*	nt
CCC(=O)Nc1cccc(-c2ccc(N3CCN(C)CC3)nn2)c1	-14%	-3	4%	-17%	3%	?
Cc1cccc(-c2oc3ccc(-c4ccc5c(c4)OCO5)cc3c2C(=O)OCc2ccc(O)cc2)c1	16µM*	14	-3%	?	1%	8%
Cc1ccc(S(=O)(=O)N2CCC(C(=O)NNC(=O)c3ccccc3O)CC2)cc1	?	33	-26%	15µM*	?	-6%
Cc1ccc(NC(=O)c2ncn(CCCN3CCN(Cc4cccc5ccccc45)CC3)n2)cc1C	21µM*	-52*	?	13µM*	?	?
O=c1[nH]c2cc3ccccc3cc2nc1-c1nnnn1C1CCCC1	5.2µM*	0	?	3.7µM*	16µM*	nt
c1ccc(-c2nnsc2-c2ccccc2)cc1	-3%	6	7%	20%	1%	-8%
O=C(CSc1ncccn1)NCC1Cc2cccc(-c3ncccn3)c2O1 (configuration not stated)	7%[9.04 µM]	nt	nt	8%	nt	nt
O=C(CSc1nc(C2CCCCC2)nc2ccccc12)NCc1ccco1	?	-82*	?	21µM*	-17%	nt
CN(C(=O)CSc1nc2ccccc2c(=O)n1-c1ccccc1Cl)C1CCS(=O)(=O)C1 (configuration not stated)	-23%	-1	0%	?	2%	1%
O=C1C2CC=CCC2C(=O)N1c1ccc(Cc2ccncc2)cc1 (configuration not stated)	18µM*	?	-26%	11µM*	-2%	-6%
C/C(=N\NC(=O)C1CC1(c1ccccc1)c1ccccc1)c1cccc([N+](=O)[O-])c1 (configuration not stated)	?	7	18%	7.3µM*	11%	11%
SMILES	DT40 TDP1 CPT	IL-1B inflam inh	HT1080NT lethal	TDP1 cell noCPT	HT1080 IDH1KD tx	uPA surface inh
COc1ccc(Cl)cc1CC1(C)C(=O)Nc2c(Cl)cccc21 (configuration not stated)	?	51	-28%	23µM*	?	nt
O=C(CSc1nc2ccccc2o1)N1c2ccccc2Sc2ccc(C(F)(F)F)cc21	?	-1	-14%	21µM*	-11%	-5%
C[C@@H]1CN([C@H](C)CO)C(=O)c2cc(Br)cnc2O[C@H]1CN(C)C	-16%	6	10%	-24%	20%	nt
COc1ccc2oc(=O)c(-c3nc(-c4cc(OC)c(OC)c(OC)c4)no3)cc2c1	-11%	nt	nt	-16%	nt	nt
Oc1c(CN2CCN(c3ccccn3)CC2)cc(Cl)c2cccnc12	4.6µM*	1	?	3.7µM*	?	5%
O=C(NCCS(=O)(=O)N1CCN(c2ccccc2)CC1)C12CC3CC(CC(C3)C1)C2	26µM*	-1	-15%	21µM*	-7%	nt
CCCc1nc2c(sc3nc4c(cc32)COC(C)(C)C4)c(=O)n1Cc1ccco1	?	17	1%	?	?	8%
COc1ccc(C(=O)Nc2cccc(-c3ccc(N4CCOCC4)nn3)c2)cc1OC	18µM*	-14	-14%	9.2µM*	2%	-11%
CC(C)c1cc(C(=O)OCC(=O)NC(=O)NCc2ccco2)c(O)c(C(C)C)c1	?	-86*	23µM*	?	26µM*	nt
COc1ccccc1-c1oc2ccccc2c1-c1ccc2c(c1)OCO2	?	21	?	?	6%	-15%
Cc1nn(-c2ccccc2)c(-n2cccc2)c1C(=O)NCCc1ccc(Cl)cc1	21µM*	nt	nt	?	nt	nt
Cn1c(N)c(C#N)c(C#N)c1-c1ccccc1	-12%	0	-3%	-22%	4%	0%
Cc1cc(C(=O)N(C2CCCCC2)C2CCCCC2)no1	13µM*	-13	0%	8.2µM*	-21%	11%
O=C(CNc1ccc2c(c1)OCO2)N/N=C\c1cn(Cc2ccccc2)c2ccccc12	18µM*	-6	-15%	23µM*	-20%	2%
Cc1ccc(NC(=O)Nc2ccccc2OCc2cc(=O)n3ccccc3n2)c(Cl)c1	-8%	nt	nt	-20%	nt	nt
O=C(CSc1nnc(COc2ccc(Cl)cc2)o1)N1CCOCC1	-9%	42	5%	-19%	12%	0%
